Screens from PubChem.
In the library only some 3% were active in any assay of this set; here they are far more common.
PLK1 PBD block: qHTS for Inhibitors of PLK1-PDB (polo-like kinase 1 - polo-box domain): Primary Screen. Serine/threonine-protein kinase PLK1 (Homo sapiens), P53350. Potency, µM, actives largely listed as inhibitors. AID 720504, 2013. 360,000 tested, 2.8% active. Plk1 PBD binding of FITC phosphopeptide, fluorescence polarization; note: series mostly up to about 57 µM; nearly all actives have a fitted effect of over 65% in size
VDR inh: Inhibitors of the vitamin D receptor (VDR): qHTS; Vitamin D3 receptor (Homo sapiens), P11473; VDR-SRC2-3 peptide fluorescence polarization, 2 h; Potency, µM, usual class: inhibitors; 400,000 tested, 0.93% active; AID 504847, 2011
Target sequence (P11473 whole entry, looked up): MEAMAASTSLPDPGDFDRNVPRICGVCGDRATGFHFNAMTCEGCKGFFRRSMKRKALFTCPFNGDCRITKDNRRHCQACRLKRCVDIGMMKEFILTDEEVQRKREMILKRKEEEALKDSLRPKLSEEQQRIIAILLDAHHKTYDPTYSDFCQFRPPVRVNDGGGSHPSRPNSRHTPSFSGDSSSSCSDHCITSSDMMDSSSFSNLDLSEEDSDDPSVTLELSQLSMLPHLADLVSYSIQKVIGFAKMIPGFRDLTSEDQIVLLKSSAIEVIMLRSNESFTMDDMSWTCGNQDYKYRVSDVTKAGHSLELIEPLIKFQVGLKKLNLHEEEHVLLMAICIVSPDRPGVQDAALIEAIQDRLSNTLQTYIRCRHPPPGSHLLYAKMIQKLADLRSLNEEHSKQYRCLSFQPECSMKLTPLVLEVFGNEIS
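Measured by FP: displacement of SRC2-3 coactivator peptide from VDR by library compounds, following a two-hour ambient incubation.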
TSG101-PTAP inh: qHTS Assay for Iinhibitors of HIV-1 Budding by Blocking the Interaction of PTAP/TSG101. 340,000 tested, under 10 active. Fluorescence polarization, FITC-PTAP peptide / Tsg101 binding. Potency, µM (series often up to 115 µM), actives largely listed as inhibitors; active = well fitted inhibition curve with a large enough effect in the main read-out, with a control signal flat, not every such curve was filed as active; inconclusive = small, poorly fitted or top-dose-only effect, or effect the other way, or a change in a side signal; inactive = no such curve, though single readings can be large or run the other way
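Tsg101 binding domain (10 uM final) was mixed with compound and a FITC-labeled PTAP peptide (50 nM final) in HEPES pH 7.5 buffer with NaCl, Tween 20, EDTA and TCEP; fluorescence polarization was read after 20 min at r.t.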
USP1-UAF1 inh: Inhibitors of USP1/UAF1: Primary Screen | recombinant USP1/UAF1, Ub-Rhodamine cleavage fluorescence | Potency, µM (titrated, usually from 57.1 µM), hits mostly inhibitors | 390,000 tested, 0.23% active; note: nearly all actives have a fitted effect of over 60% in size
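USP1/UAF1 complex at 1 nM was preincubated with compound for 15 min at room temperature, then Ub-Rho substrate (150nM final) was added. Fluorescence (480/540 nm) was read kinetically, 6 reads every 60 seconds.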
KAT2A inh: qHTS Assay for Inhibitors of GCN5L2. Histone acetyltransferase KAT2A (Homo sapiens), Q92830. GCN5L2 HAT assay, ThioGlo1 CoA-SH fluorescence. Potency, µM (highest dose often 58.9 µM), most hits filed as inhibitors. 390,000 tested, 0.21% active
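Enzyme at 20nM final was mixed with library compounds for 15 min at room temperature. Peptide H3(1-25) at 75uM, acetyl-CoA at 70uM and ThioGlo1 at 50uM were then added. Plates were read immediately and after 20 min (Ex340nm/Em540nm).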
Large screens that a line does not name were inactive; ! = not confirmed by another sample. Unless noted, calls come from the whole dose curve; as a rule, active = well fitted curve in the direction sought with a large enough effect; inconclusive = small, poorly fitted or top-dose-only effect, or another doubt; inactive = no such curve, though single readings can be large; an effect the other way counts as inactive or inconclusive.

Cc1cc(C)c(NC(=O)CN(C2CCCCC2)C2CCCCC2)c(C)c1	none
Cc1sc(NC(=O)CSc2nc(O)cc(=O)[nH]2)nc1-c1ccccc1	none
CCn1c(=O)c2sccc2n2c(CCCC(=O)N3CCN(c4ccccc4OC)CC3)nnc12	none (no result: PLK1 PBD block, TSG101-PTAP inh)
CCOC(=O)c1sc(NC(=O)c2cc(-c3ccc(C)cc3)nc3ccccc23)c(C#N)c1C	PLK1 PBD block 2.7µM, VDR inh 79µM
O=C(O)c1ccc(OCCCCCCOC2CCCCO2)cc1 (stereo unspecified)	PLK1 PBD block 27µM, VDR inh inconclusive
C=CSc1sc(Cl)c(N2CCOCC2)c1[N+](=O)[O-]	none
CCC(c1nnnn1-c1c(C)cccc1C)N1CCN(c2ccccn2)CC1 (stereo unspecified)	none (no result: VDR inh, TSG101-PTAP inh, USP1-UAF1 inh, KAT2A inh)
COC(=O)C(C)Sc1ncnc2c1nnn2-c1ccc(F)cc1 (stereo unspecified)	none
CCC1C(=O)N=C(SCC(=O)Nc2ccc(Br)cn2)NC1=O (stereo unspecified)	PLK1 PBD block 27µM, VDR inh inconclusive
COc1ccc(/C=C(\C#N)C(=O)Nc2cc(S(=O)(=O)N3CCOCC3)ccc2N2CCCC2)cc1	PLK1 PBD block 6.7µM, VDR inh 35.5µM
COc1ccc(C2/C=C\CN(C(=O)C3CCCC3)[C@H](Cc3ccccc3)C(=O)N2Cc2ccc(F)cc2)cc1 (stereo partly specified)	none
COc1ccc(CNC(=O)C[C@H]2C[C@H](C(=O)N3CCCCC3)[C@@]3(CCc4ccccc4)c4[nH]c5cc(-c6ccco6)ccc5c4CCN3C2=O)cc1OC	PLK1 PBD block 24µM, VDR inh 89µM
COc1ccccc1N1CCN(C(=O)CSc2ncnc3scc(-c4ccccc4)c23)CC1	PLK1 PBD block 15µM, VDR inh inconclusive
CCCCN1CC(=O)N2[C@@H]3c4cc(OC)ccc4OC[C@@H]3[C@H](C(=O)OCC)[C@]2(C)C1=O	PLK1 PBD block 23.8µM, VDR inh inconclusive (no result: KAT2A inh)
COc1ccccc1NC(C)=O	none
COc1ccccc1NC(=O)O/N=C(\N)c1ccccc1	PLK1 PBD block 11µM, VDR inh inconclusive, USP1-UAF1 inh inconclusive
Cc1cc(C)cc(NC(=O)CSc2nc3ccccc3nc2N2CCCC2)c1	KAT2A inh inconclusive
Cc1ccc2c(c1)cc(CN(Cc1cccs1)C(=O)c1ccco1)c1nnnn12	PLK1 PBD block 8.4µM, VDR inh inconclusive
COc1ccc(-c2csc(-c3ccc(O)cc3)n2)cc1	PLK1 PBD block 21µM, VDR inh inconclusive, USP1-UAF1 inh inconclusive
CC(=O)OCC1=C(C(=O)O)N2C(=O)C(NC(=O)COc3ccc(F)cc3)C2SC1 (stereo unspecified)	PLK1 PBD block inconclusive
Cc1c(Cl)c([N+](=O)[O-])nn1CCCC(=O)Nc1sc2c(c1C(N)=O)CCC(C)C2 (stereo unspecified)	none
O=C(NCCc1csc(-c2ccc(Cl)cc2)n1)c1cccs1	USP1-UAF1 inh inconclusive (no result: PLK1 PBD block, TSG101-PTAP inh)
CCOc1ccc(-c2nc(S(=O)(=O)c3ccccc3)c(NC)o2)cc1	none
CC1(C(=O)NS(=O)(=O)c2ccccc2C(F)(F)F)CCN1C(=O)CC1CCCC1 (stereo unspecified)	none (no result: VDR inh, TSG101-PTAP inh, USP1-UAF1 inh, KAT2A inh)
Cc1c(Cc2ccccc2)sc(N)c1C(N)=O	none (no result: PLK1 PBD block, VDR inh, TSG101-PTAP inh, USP1-UAF1 inh)
Nc1ccc(S(=O)(=O)Nc2nccs2)cc1N=Nc1ccccc1[N+](=O)[O-]	PLK1 PBD block 30µM, VDR inh inconclusive (no result: KAT2A inh)
Cc1ccc(CN(C)c2nc(-c3cccnc3)nc3ccccc23)o1	none
CCOC(=O)c1sc(-c2ccc(C)cc2)c(C#N)c1C	PLK1 PBD block 24µM
COc1ccc(Cl)cc1NC(=S)N(CCCN1CCOCC1)Cc1cn(C)c2ccccc12	PLK1 PBD block 6µM, VDR inh inconclusive
CC1(C)C2CCC1(C)C(OC(=O)CNc1ccccc1)C2 (stereo unspecified)	PLK1 PBD block 19µM
COc1ccc(-c2csc3ncnc(N4CCN(S(=O)(=O)c5ccc(C(C)=O)cc5)CC4)c23)cc1	none
O=C(O)c1[nH]c2ccccc2c1C(c1cc(Cl)cc([N+](=O)[O-])c1O)c1c(C(=O)O)[nH]c2ccccc12	PLK1 PBD block 7.5µM, VDR inh 79µM, USP1-UAF1 inh 32µM, KAT2A inh inconclusive
COc1ccc(CNC(=O)c2cc3c(=O)[nH]c4ccccc4c3n2C)c(OC)c1	USP1-UAF1 inh inconclusive (no result: PLK1 PBD block, TSG101-PTAP inh)
C[C@@H]1[C@@H](Sc2ccccc2)CC(=O)O[C@@H]1c1ccc(-c2ccccc2)cc1	none (no result: KAT2A inh)
Cn1c(=O)c(=O)n(C)c2cc(S(=O)(=O)CCC(=O)N3CCOCC3)ccc21	PLK1 PBD block 27µM, VDR inh inconclusive
COC(=O)c1nc(NC(=O)c2ccccc2Cl)n[nH]1	PLK1 PBD block inconclusive
CCOC(=O)C1=C(CSc2nc(C)ccc2C#N)OC(N)=C(C#N)C1c1cccc(OC)c1OC (stereo unspecified)	PLK1 PBD block 21.2µM, USP1-UAF1 inh inconclusive
COc1ccc2c(c1OC)OCC2C (stereo unspecified)	none (no result: KAT2A inh)
O=C1CC(=O)N(Cc2ccco2)C(=O)N1	PLK1 PBD block 6.7µM, VDR inh inconclusive
O=C(O)c1ccc(-n2cccc2/C=C2/NC(=O)N(c3ccccc3)C2=O)cc1	PLK1 PBD block 19µM, KAT2A inh inconclusive
COc1cc(Cl)ccc1NC(=S)N(CCCN1CCOCC1)Cc1cn(C)c2ccccc12	PLK1 PBD block 5.3µM, VDR inh inconclusive
CC[n+]1ccc(/C=C/c2c[nH]c3ccccc23)cc1	TSG101-PTAP inh inconclusive, USP1-UAF1 inh 28.2µM
CC(=O)OC/C=C(C)/C=C/C=C(C)/C=C/C1=C(C)CCCC1(C)C	VDR inh 40µM! (no result: PLK1 PBD block, TSG101-PTAP inh, USP1-UAF1 inh)
O=C(Nc1ccc2nc3n(c(=O)c2c1)CCCCC3)C(=O)Nc1ccccc1F	USP1-UAF1 inh inconclusive (no result: PLK1 PBD block, TSG101-PTAP inh)
NS(=O)(=O)c1ccc(N/N=C/c2ccc(O)cc2O)c([N+](=O)[O-])c1	none
C=C(C)CC(C)(C)C	none (no result: PLK1 PBD block, TSG101-PTAP inh, USP1-UAF1 inh)
CCN1CCN(CC(=O)N2N=C(c3cccs3)CC2c2ccc(OC)c(OC)c2)C(=O)C1=O (stereo unspecified)	none
CCOC(=O)N1CCc2c(sc(NCc3ccc(OC)c(Br)c3)c2C(=O)Nc2cc(OC)ccc2OC)C1	none (no result: PLK1 PBD block, TSG101-PTAP inh)
O=C(c1cccc(Br)c1)N1CCN(c2cnn(-c3ccccc3)c(=O)c2Cl)CC1	none
CCc1cc2c(SCC(=O)O)ncnc2s1	none
COc1ccc2c(c1-c1c3c(cc(Br)c1OC)CCCC3)CCCC2	none (no result: PLK1 PBD block, TSG101-PTAP inh, USP1-UAF1 inh, KAT2A inh)
